Measured values from PubChem BioAssay AID1159580 (chemical genetic matrix, 2015).
The campaign covered roughly 5,500 compounds. About 2,000 (36%) were called active. Roughly 18% stayed inconclusive and do not appear here. Rule as the data show it: active = normalized growth mostly below about 0.91 (no sharp cut-off); inconclusive = no clear call, values can overlap the other calls; inactive = mostly above about 0.92. The list shows a part of the results.

Assay: chemical genetic growth profiling, strain panel (AID 1159580);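 also: tested at 20 µM; growth read once vehicle control cultures reached saturation at 30 °C; 1 = growth at the plate median or of vehicle wells; lower values mean less growth of the strain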
Details: growth OD

Measured: normalized growth

CC1(C)C(=O)C=C[C@@]2(C)C1CC(=O)[C@@]1(C)C3=CC(=O)O[C@@H](c4ccoc4)[C@]3(C)CCC12 (some centres undefined)
inactive: S. cerevisiae deletion strains, locus YBR021W, strain FUR4, active compounds read low 0.994 | S. cerevisiae deletion strains, locus YBR229C, strain ROT2, active compounds read low 1 | S. cerevisiae deletion strains, locus YCL029C, strain bik1, active compounds read low 0.994 | S. cerevisiae deletion strains, locus YDL035C, strain GPR1, active compounds read low 1.02 | S. cerevisiae deletion strains, locus YDL074C, strain BRE1, active compounds read low 1 | S. cerevisiae deletion strains, locus YDL101C, strain DUN1, active compounds read low 0.997 | S. cerevisiae deletion strains, locus YDL185W, strain tfp1, active compounds read low 1 | S. cerevisiae deletion strains, locus YDL192W, strain arf1, active compounds read low 0.987 | S. cerevisiae deletion strains, locus YDR101C, strain arx1, active compounds read low 0.988 | S. cerevisiae deletion strains, locus YDR162C, strain NBP2, active compounds read low 1.01 | S. cerevisiae deletion strains, locus YDR318W, strain mcm21, active compounds read low 0.993 | S. cerevisiae deletion strains, locus YDR388W, active compounds read low 0.996 | S. cerevisiae deletion strains, locus YDR502C, strain sam2, active compounds read low 0.983 | S. cerevisiae deletion strains, locus YER110C, active compounds read low 0.989 | S. cerevisiae deletion strains, locus YER155C, strain BEM2, active compounds read low 1.01 | S. cerevisiae deletion strains, locus YER167W, strain BCK2, active compounds read low 1 | S. cerevisiae deletion strains, locus YGL078C, strain dbp3, active compounds read low 0.999 | S. cerevisiae deletion strains, locus YGL086W, strain mad1, active compounds read low 1.01 | S. cerevisiae deletion strains, locus YGL248W, strain PDE1, active compounds read low 0.997 | S. cerevisiae deletion strains, locus YGR078C, strain PAC10, active compounds read low 0.997 | S. cerevisiae deletion strains, locus YGR135W, strain pre9, active compounds read low 0.993 | S. cerevisiae deletion strains, locus YGR229C, strain SMI1, active compounds read low 1.01 | S. cerevisiae deletion strains, locus YGR252W, strain gcn5, active compounds read low 0.939 | S. cerevisiae deletion strains, locus YHR079C, strain IRE1 (second series), active compounds read low 0.988 | S. cerevisiae deletion strains, locus YHR094C, strain hxt1, active compounds read low 0.991 | S. cerevisiae deletion strains, locus YHR129C, strain ARP1, active compounds read low 0.998 | S. cerevisiae deletion strains, locus YHR200W, strain rpn10, active compounds read low 0.99 | S. cerevisiae deletion strains, locus YIL066C, strain RNR3, active compounds read low 1.01 | S. cerevisiae deletion strains, locus YIL073C, strain SPO22, active compounds read low 1.04 | S. cerevisiae deletion strains, locus YIL125W, strain kgd1, active compounds read low 0.991 | S. cerevisiae deletion strains, locus YIR030C, strain dcg1, active compounds read low 0.996 | S. cerevisiae deletion strains, locus YJL095W, strain BCK1, active compounds read low 0.988 | S. cerevisiae deletion strains, locus YJL134W, strain LCB3, active compounds read low 1.01 | S. cerevisiae deletion strains, locus YJL168C, strain set2, active compounds read low 0.998 | S. cerevisiae deletion strains, locus YJL187C, strain SWE1 (second series), active compounds read low 0.996 | S. cerevisiae deletion strains, locus YJR043C, strain POL32, active compounds read low 1.01 | S. cerevisiae deletion strains, locus YKL009W, strain mrt4, active compounds read low 1.01 | S. cerevisiae deletion strains, locus YKL068W, active compounds read low 1 | S. cerevisiae deletion strains, locus YKL085W, strain MDH1 (second series), active compounds read low 0.998 | S. cerevisiae deletion strains, locus YKL085W, strain MDH1, active compounds read low 0.998 | S. cerevisiae deletion strains, locus YKR001C, strain vps1, active compounds read low 0.98 | S. cerevisiae deletion strains, locus YLR039C, strain RIC1, active compounds read low 1.02 | S. cerevisiae deletion strains, locus YLR058C, strain SHM2, active compounds read low 1 | S. cerevisiae deletion strains, locus YLR102C, strain apc9, active compounds read low 0.994 | S. cerevisiae deletion strains, locus YLR262C, strain YPT6, active compounds read low 1.04 | S. cerevisiae deletion strains, locus YLR268W, strain sec22, active compounds read low 1 | S. cerevisiae deletion strains, locus YLR330W, strain CHS5, active compounds read low 1 | S. cerevisiae deletion strains, locus YLR371W, strain rom2, active compounds read low 0.988 | S. cerevisiae deletion strains, locus YLR418C, strain cdc73, active compounds read low 0.985 | S. cerevisiae deletion strains, locus YML016C, strain PPZ1, active compounds read low 1 | S. cerevisiae deletion strains, locus YML032C, strain rad52, active compounds read low 0.998 | S. cerevisiae deletion strains, locus YML124C, strain tub3, active compounds read low 0.996 | S. cerevisiae deletion strains, locus YMR078C, strain ctf18, active compounds read low 1.01 | S. cerevisiae deletion strains, locus YMR223W, strain ubp8, active compounds read low 0.983 | S. cerevisiae deletion strains, locus YMR263W, strain SAP30, active compounds read low 0.998 | S. cerevisiae deletion strains, locus YMR307W, strain GAS1, active compounds read low 0.98 | S. cerevisiae deletion strains, locus YNL067W, strain RPL9B, active compounds read low 0.996 | S. cerevisiae deletion strains, locus YNL128W, strain TEP1, active compounds read low 1.02 | S. cerevisiae deletion strains, locus YNL233W, strain BNI4, active compounds read low 1.02 | S. cerevisiae deletion strains, locus YNL250W, strain rad50, active compounds read low 1 | S. cerevisiae deletion strains, locus YNL271C, strain bni1, active compounds read low 1 | S. cerevisiae deletion strains, locus YNL298W, strain CLA4, active compounds read low 0.987 | S. cerevisiae deletion strains, locus YNL307C, strain MCK1, active compounds read low 0.994 | S. cerevisiae deletion strains, locus YNR052C, strain pop2, active compounds read low 0.979 | S. cerevisiae deletion strains, locus YOL012C, strain htz1 1.33 | S. cerevisiae deletion strains, locus YOL147C, strain pex11, active compounds read low 0.992 | S. cerevisiae deletion strains, locus YOR061W, strain CKA2, active compounds read low 1.01 | S. cerevisiae deletion strains, locus YOR069W, strain VPS5, active compounds read low 0.999 | S. cerevisiae deletion strains, locus YOR136W, strain idh2, active compounds read low 1.01 | S. cerevisiae deletion strains, locus YOR144C, strain elg1, active compounds read low 0.99 | S. cerevisiae deletion strains, locus YOR184W, strain ser1, active compounds read low 1.01 | S. cerevisiae deletion strains, locus YOR316C, strain cot1, active compounds read low 0.992 | S. cerevisiae deletion strains, locus YPL241C, strain CIN2, active compounds read low 1.01 | S. cerevisiae deletion strains, locus YPR119W, strain clb2, active compounds read low 0.998 | S. cerevisiae deletion strains, locus YPR141C, strain kar3, active compounds read low 1 | S. cerevisiae deletion strains, locus YPR163C, strain tif3, active compounds read low 1 | S. cerevisiae deletion strains, locus YPR167C, strain met16, active compounds read low 1 | S. cerevisiae deletion strains, strain wtn01, active compounds read low 0.992 | S. cerevisiae strains, strain wild type, active compounds read low 1.01
